# According to PubChem BioAssay AID720518 (National Center for Advancing Translational Sciences (NCATS), 2013):
# Records with an inconclusive call do not appear. Where a call stands in place of a potency, no number is given. The source made the active and inactive calls. The call rests on the fitted dose curve.
# Experiment: qHTS for Inhibitors of Cell Surface uPA Generation: Wild-type Protective Antigen (WT-PrAg) Counterscreen for Cherry-picked Compounds
# Conditions: cells, WT protective antigen toxicity counterscreen; series mostly up to 115 µM
row,SMILES,Potency
1,FC(F)(F)Oc1ccc(NC2=NCCCS2)cc1,inactive
2,COCc1cc(C)nc2sc(C(=O)Nc3nccs3)c(N)c12,inactive
3,O=C(Nc1ccc(N2CCOCC2)cc1)c1ccc(Cl)c(S(=O)(=O)N2CCCC2)c1,inactive
4,CCc1ccccc1N(CC(=O)N1CCCC1)S(C)(=O)=O,inactive
5,COCCNC(=O)C(c1c[nH]c2ccccc12)N(C(=O)c1snc(C(N)=O)c1N)c1cccc(OC)c1 (configuration not stated),inactive
6,COc1cc(CN2CCN(S(=O)(=O)c3ccccc3)CC2)cc(OC)c1OC,inactive
7,Cc1ncc(CN2CCCC(C(=O)c3cccc(OC(C)C)c3)C2)s1 (configuration not stated),inactive
8,CN(CC(=O)NCCCn1ccnc1)S(=O)(=O)c1ccc(Cl)cc1,inactive
9,CCOc1ccc(N(CC(=O)Nc2ccc(CC)cc2)S(=O)(=O)c2c(C)[nH]c(=O)[nH]c2=O)cc1,inactive
10,CC(C)C(=O)Nc1nnc(SCc2cccc(F)c2)s1,inactive
11,COc1cc(CCC(=O)OCC(=O)Nc2ccc(C)cc2Br)cc(OC)c1OC,inactive
12,CCOc1ccc(NC(=S)N2CCC(c3ccc(C)cc3)C2)cc1 (configuration not stated),inactive
13,CC[C@]1(C(=O)OC)[C@H]2C(=O)N(C)C(=O)[C@H]2[C@H]2CN(C)C(=NC3CCCCC3)N21,inactive
14,CC1(C)CC(=O)C([N+](=O)[O-])=C(NCCCC(=O)O)C1,inactive
15,CC(C)c1ccc(SCc2noc(C(=O)NCC3CCCO3)c2C(=O)O)cc1 (configuration not stated),inactive
16,COc1cc2cc(CN(CCN3CCOCC3)C(=O)Nc3ccc(F)cc3)c(=O)[nH]c2cc1OC,inactive
17,CCN(CC)S(=O)(=O)c1ccc(C(=O)Nc2cccc(C)c2)cc1,inactive
